Compound activity (PubChem)
ELG1 genotox: qHTS screen for small molecules that induce genotoxicity in human embryonic kidney (HEK293T) cells expressing luciferase-tagged ELG1; HEK293T ELG1-luciferase reporter, luminescence, 16 h; Potency, µM (doses to about 46 µM), hits mostly activators; actives 1.3% (n = 330,000); AID 504466, 2011; further: nearly all actives have a fitted effect of over 60% in size
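Luminescence read-out: rising ELG1-luciferase signal, reflecting elevated ELG1 protein under genetic stress, flags genotoxic compounds. Cells were treated for 16 hr at 37 °C before ONE-Glo detection.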
ELG1 DNA repair: qHTS screen for small molecules that inhibit ELG1-dependent DNA repair in human embryonic kidney (HEK293T) cells expressing luciferase-tagged ELG1 | HEK293T ELG1-luciferase reporter, luminescence, 16 h; DNA damage induced by 5-fluorouridine | Potency, µM (titrated, usually from 46.1 µM), actives largely listed as inhibitors | actives 2.3% (n = 330,000) | AID 504467, 2011; further: nearly all actives have a fitted effect of over 55% in size
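Step one: seed 2,000 cells per well. Step two: pin-transfer compound or DMSO alongside 5-fluorouridine. Step three: incubate 16 hr, 37 °C, 5% CO2. Step four: add ONE-Glo, wait 30 min, read luminescence.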
Rab9 prom act: qHTS Assay for Rab9 Promoter Activators; Potency, µM (top dose mostly 9.22 µM), most hits filed as activators; AID 485297, 2010; actives 2.8% (n = 320,000); Huh7 Rab9 promoter-luciferase reporter, luminescence, 24 h; further: nearly all actives have a fitted effect of over 60% in size
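Stable Rab9-luc Huh7, 1500 cells/well, 2 h settle; cmpd in DMSO, 24 h, 37 °C/5% CO2; luciferase reagent 10 min RT; luminescence.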
FLuc counter: qHTS profiling assay for firefly luciferase inhibitor/activator using purifed enzyme and Km concentrations of substrates (counterscreen for miR-21 project) | actives 6.9% (n = 360,000) | Luciferin 4-monooxygenase (Photinus pyralis), P08659 | Potency, µM (series often up to 57.5 µM), hits mostly inhibitors | purified FLuc, Km substrates, luminescence inhibition | AID 588342, 2011; further: nearly all actives have a fitted effect of over 55% in size
Target sequence (P08659 whole entry, looked up): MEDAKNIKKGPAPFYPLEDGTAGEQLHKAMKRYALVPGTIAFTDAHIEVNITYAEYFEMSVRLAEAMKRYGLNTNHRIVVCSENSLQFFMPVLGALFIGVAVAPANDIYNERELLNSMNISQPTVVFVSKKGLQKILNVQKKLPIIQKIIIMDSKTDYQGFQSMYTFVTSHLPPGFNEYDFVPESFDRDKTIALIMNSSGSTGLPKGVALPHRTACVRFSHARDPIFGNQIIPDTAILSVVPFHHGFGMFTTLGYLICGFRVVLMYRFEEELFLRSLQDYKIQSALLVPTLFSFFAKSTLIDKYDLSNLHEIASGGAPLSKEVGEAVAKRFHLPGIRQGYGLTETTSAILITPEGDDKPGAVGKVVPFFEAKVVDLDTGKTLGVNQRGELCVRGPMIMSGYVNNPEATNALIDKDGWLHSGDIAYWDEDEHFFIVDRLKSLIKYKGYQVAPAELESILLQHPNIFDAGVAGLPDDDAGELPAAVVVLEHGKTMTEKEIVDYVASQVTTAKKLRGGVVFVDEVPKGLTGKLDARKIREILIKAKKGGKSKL
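Biochemical qHTS of compounds, final roughly 60 µM downward over six points, against 10 nM purified firefly luciferase using Km concentrations of substrates (10 uM D-luciferin, 10 uM ATP) in Tris acetate pH 7.5 buffer; luminescence output.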
SMN2 splice enh: qHTS Assay for Enhancers of SMN2 Splice Variant Expression; HEK293 SMN2-luciferase splicing reporter, luminescence, 30-36 h; Potency, µM (doses to about 46.1 µM), actives largely listed as activators; actives 2.8% (n = 210,000); AID 1458, 2008; further: nearly all actives have a fitted effect of over 55% in size
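qHTS luciferase splicing reporter: luminescence rises when SMN2 exon 7 is included in transfected HEK293 cells. Compound exposure lasted 30-36 h at 37C, with 4.5 mM final sodium butyrate as control, followed by a ONE-Glo read.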
NPC1 promoter act: qHTS Assay for NPC1 Promoter Activators | Huh7 NPC1 promoter luciferase reporter, 24 h | actives 2.4% (n = 320,000) | AID 485313, 2010 | Potency, µM (doses to about 9.22 µM), hits mostly activators; further: nearly all actives have a fitted effect of over 60% in size
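Stably transfected Huh7 (NPC1 promoter→luciferase), 1500 cells/well in Opti-MEM + 10% FBS, 2 h settle, then compound 24 h at 37 °C. Luminescence after 10 min with Amplite reagent.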
Numbers stand for hits; – = inactive; ? = inconclusive; · = not tested or not shown; ! = not active in a repeat; [ ] = dose if it differs, or a comment. Shown are actives, neighbours in structure and some others; about 9.2% of the full set was active somewhere. The call rests on the fitted dose curve; in most records, active means well fitted curve in the direction sought with a large enough effect; inconclusive means small, poorly fitted or top-dose-only effect, or another doubt; inactive means no such curve, though single readings can be large; an effect the other way counts as inactive or inconclusive.

SMILES | ELG1 genotox | ELG1 DNA repair | Rab9 prom act | FLuc counter | SMN2 splice enh | NPC1 promoter act
CN(C)c1ccc(CNc2nc3ccccc3s2)cc1 | 0.46µM | ? | 0.25µM | 0.24µM | · | 0.1µM
Cc1nc2cc(NC(=O)NCc3ccc4c(c3)OCO4)ccc2o1 | – | – | – | – | – | –
CC(C)(C)C(=O)NC(=S)NCCc1ccccc1 | – | ? | ? | 17µM | – | ?
O=C1C2C3C=CC(CC3)C2C(=O)N1c1ccc(Cl)cc1 (centres undefined) | – | – | – | – | · | –
O=C(Nc1cccc(Cl)c1)Nc1ccc2nccnc2c1 | – | ? | 2.24µM | 19µM | · | 2.82µM
Cc1cc(C)c(NC(=O)c2ccoc2C)c(C)c1 | – | – | – | – | – | –
O=C(NCCSc1ccccn1)c1ccc(Cl)cc1Cl | – | ? | 1.1µM | ? | 3.2µM | 0.79µM
CO/N=C(/C(=O)NC1C(=O)N2C(C(=O)O)=C(COC(N)=O)CSC12)c1ccco1 (centres undefined) | · | · | · | · | – | ·
CCOc1cc(N2CCOCC2)c(OCC)cc1NC(=O)c1cc(-c2ccco2)nc2ccccc12 | – | 2.6µM | – | – | – | –
CCC(C(=O)Nc1cccc(Cl)c1C)n1nc(C)c2sc3ccccc3c2c1=O (centres undefined) | · | · | · | 11µM | · | ·
Cc1cc(C)cc(NC(=O)Nc2cccs2)c1 | · | · | · | 9.5µM | – | ·
NC(=O)C1CCN(c2nc(-c3ccccc3Br)cs2)CC1 | ? | ? | – | ? | · | –
CC(C)(C)NC(=O)CSc1nc(-c2ccc(F)cc2)cs1 | ? | ? | 2µM | 6.75µM | 14.1µM | 3.55µM
CCC(C)N1C(=O)CN(C2CCCCCC2)C(=O)C1c1ccccc1F (centres undefined) | – | – | – | – | – | –
CCN(CC(=O)Nc1ccc2c(c1)OCCO2)C(=O)/C=C/c1ccc(OC)c(OC)c1 | – | – | – | – | · | –
COc1ccc(/C=C/C(=O)c2ccc3c(c2)OCO3)c(OC)c1 | 5.8µM | ? | 2.8µM | 2.1µM | 16µM | 3.2µM
CCOc1ccc(-c2nnc3ccc(SCc4ccc(C(=O)OC)o4)nn23)cc1 | – | 20.6µM | – | – | – | –
N#CCSc1nc2ccccc2c2nc3ccccc3n12 | – | 21µM | – | – | – | –
CSc1nnc(NC(=O)c2ccc(C)c(S(=O)(=O)N3CCOCC3)c2)s1 | ? | ? | – | ? | 11µM | –
CCOc1ccc(NC(=O)c2cc(S(=O)(=O)NC3CCCC3)ccc2F)cc1 | · | · | · | – | · | ·
O=C(CN1C(=O)c2ccccc2S1(=O)=O)c1ccccc1F | – | ? | ? | 11µM | · | ?
COc1cc(/C=N/NC(=O)c2cccc([N+](=O)[O-])c2)cc(OC)c1O | – | – | – | – | – | –
CC1(c2ccccc2)NC(=O)N(CC(=O)N2CCN(S(=O)(=O)c3c(F)cccc3F)CC2)C1=O (centres undefined) | – | – | · | · | · | ·
CCCCCC1OC1C/C=C\C/C=C\C/C=C\CCCC(=O)O (centres undefined) | · | · | · | · | – | ·
CC(c1cccs1)N(C)Cc1nc(CCc2ccccc2)no1 (centres undefined) | – | – | – | – | · | –
SMILES | ELG1 genotox | ELG1 DNA repair | Rab9 prom act | FLuc counter | SMN2 splice enh | NPC1 promoter act
NC1=NC(=Nc2ccc(Br)cc2)c2ccccc21 | ? | ? | – | 8.5µM | – | –
N#Cc1ccc(C[C@H](C(=O)O)N2C(=O)c3ccc(C(=O)O)cc3C2=O)cc1 | · | · | – | – | · | –
CC(C)(C)NC(=O)NCCc1ccccc1 | ? | ? | 4µM | 21µM | · | 1.4µM
N#CCc1nc(CSc2nc3ccccc3s2)cs1 | 18µM | ? | ? | ? | – | –
O=C(Nc1nc(-c2ccco2)c(-c2ccco2)s1)C1CCC1 | – | – | – | 19µM | – | –
CCC(=O)Nc1ccc(C2C(=O)c3ccccc3C2=O)cc1 | ? | ? | ? | 1.3µM | · | 0.79µM
CCc1ccc(N2C(=O)C3C4C=CC(CC4)C3C2=O)cc1 (centres undefined) | – | ? | – | 4.3µM | · | –
NC1=C([N+](=O)[O-])C(c2ccc(F)cc2)C2=C(CCCC2=O)O1 (centres undefined) | – | – | – | – | – | –
CCn1c(=O)cc(SCC(=O)N2CCN(c3ccccc3OC)CC2)c2ccccc21 | – | – | – | – | · | –
COc1cccc(C(=O)/C=C/Nc2ccc(S(=O)(=O)Nc3ccc(C(C)=O)cc3)cc2)c1 | – | – | – | ? | · | –
CN(C)/C=C(\C#N)C(=O)N/N=C/c1ccc(Cl)cc1 | – | – | ? | 17µM | – | 2.2µM
COc1cccc(-c2cc(C(=O)Nc3cccnc3)c3ccccc3n2)c1 | – | ? | – | 27µM | · | –
C[C@H](NC(=O)[C@@H]1Cc2ccccc2CN1)C(=O)Nc1ccc2c(c1)OCO2 | – | – | – | – | · | –
COc1ccccc1/C=C/C(=O)c1ccc(NC(C)=O)cc1 | – | ? | – | 15.1µM | · | –
Nc1ccc(S(=O)(=O)N2CCOCCOCCOCCOCCOCC2)cc1 | – | – | – | – | · | –
Cc1c(C(=O)Nc2ccccn2)oc2c(Cl)cccc12 | 5.2µM | ? | – | ? | · | –
O=C(Cc1ccccc1)Nc1ccc(SC(F)F)cc1 | – | ? | 3.2µM | 17µM | 11µM | 4µM
CCOC(=O)c1sc2cccc(F)c2c1S(=O)(=O)N1CCN(c2cccc(Cl)c2)CC1 | · | · | · | – | · | ·
Oc1ccc(N=Nc2n[nH]c(-c3ccccc3)n2)cc1 | 8.2µM | ? | 1µM | 3.8µM | ? | 1.6µM
CN1C(=O)CSc2ccc(NC(=O)Nc3ccccn3)cc21 | – | ? | 2.8µM | 3µM | ? | ?
Cc1nc2c(C)cccc2cc1C(=O)N/N=C/c1ccc(C(=O)O)cc1 | – | – | – | 16.9µM | – | –
COc1cc(C=O)ccc1OCCCOc1ccccc1[N+](=O)[O-] | ? | ? | – | ? | ? | –
COCCCn1cnc2oc3nc4ccccc4nc3c2c1=O | 2.1µM | ? | 0.63µM | 7.6µM | 10µM | 1.6µM
CCCC(C)C(=O)Nc1nnc(CCc2ccccc2)s1 (centres undefined) | – | – | – | – | · | –
COc1ccc(/C=C(\C#N)C(=O)NCc2ccccc2)cc1 | – | – | – | ? | · | –
COc1cc(Cl)c(C)cc1NC(=O)c1nn(C)c2c1CSc1ccccc1-2 | · | · | · | – | · | ·
